{
  "source": "PubChem BioAssay (NCATS)",
  "note": "Records with an inconclusive call do not appear. Calls of active or inactive are those of the source. Calls come from the whole dose curve; as a rule, active = well fitted cell-killing curve with a large enough effect; inconclusive = small, poorly fitted or top-dose-only effect; inactive = no such curve, though single readings can be large or run the other way. Potency is the fitted concentration of half-maximal effect.",
  "data": [
    {"experiment": "qHTS of pediatric cancer cell lines to identify multiple opportunities for drug repurposing: Confirmatory screen for DAOY cells (AID 1347114); note: nearly all actives have a fitted effect of over 65% in size", "conditions": "DAOY medulloblastoma cells viability, cytotoxicity qHTS; series mostly up to 45.9 µM", "excerpt": "Drug repurposing or repositioning has been offered as a strategy for drug development in oncology programs. This approach has special potential for childhood cancers and other rare or orphan diseases, where the expected return on new drug development has been a disincentive to pharmaceuticals.\nIn this project we exploit the poly-pharmacology of drugs to discover new indications via phenotypic screening of a panel of 19 well-characterized cell lines derived from solid tumors seen in children and adolescents. The goal is to identify approved drugs with previously unrecognized anticancer properties that has the potential to reveal new mechanisms and biological processes involved in carcinogenesis or drug resistance. We employed a titration-based paradigm (quantitative high-throughput screening or qHTS), where all compounds were tested at multiple concentrations for their effect on cell viability. Concentration-response curves (CRCs) were derived directly from the primary screen, and both potency and efficacy values were used to identify compounds with robust bioactivity profiles. We screened the NIH Chemical Genomics Center (NCGC) Pharmaceutical Collection (NPC) and Mechanism Interrogation Plate (MIPE) small molecule collections of approved and investigational compounds against these cell lines; and measured metabolically active cells after 48 hours of compound treatment as a proxy for cell viability.\nAssay Submitter: Nathalia J. Martinez, National Center for Advancing Translational Sciences, National Institutes of Health, Rockville, MD, USA; email: natalia.martinez@nih.gov\n[1] Shen, M et al. Quantitative high-throughput phenotypic screening of pediatric cancer cell lines identifies multiple opportunities for drug repurposing. Oncotarget 2017 Dec 19;9(4):4758-4772. PMID 29435139.\nThe cells were obtained from University of North Carolina (UNC), Pediatric Preclinical Testing Program (PPT), and Coriell Institute (CI).\nqHTS cell viability assay:\nCells were assayed in growth media at a density of 500-1,000 cells/well. Five microliters of cells were dispensed into 1,536-well, white, solid-bottom, TC-treated plates (Greiner Bio One) using a multidrop dispenser and incubated at 37 degrees C, 5% CO2, under a humidified atmosphere for 5 hours. Twenty-three nanoliters of compounds and controls (neutral control DMSO or positive control bortezomib at final concentration of 2.3 µM) were subsequently transferred by Kalypsys pintool. For primary screens, the MIPE collection was tested at 11-point dilutions (final concentrations range from 0.78 nM to 46 µM) and the NPC collection at 8-point dilutions (final concentrations range from 0.59 nM to 46 µM). Compounds tested in follow-up screens were assayed at 11-point dilutions. Cells were incubated for 48 hours, followed by addition of 3 uL of CellTiter-Glo (Promega). After a 15 min incubation at room temperature, samples were analyzed for luminescence intensity using a ViewLux High-throughput CCD imager equipped with clear filters.", "values": [
      {"molecule": "O=C(Nc1cn[nH]c1-c1nc2ccc(CN3CCOCC3)cc2[nH]1)NC1CC1", "Potency": "inactive"},
      {"molecule": "C[C@@]12O[C@@H](C[C@]1(O)CO)n1c3ccccc3c3c4c(c5c6ccccc6n2c5c31)CNC4=O", "Potency": "9270 nM (active)"},
      {"molecule": "Cc1ccc(-c2ncn(-c3ccc(Nc4nccc(-c5cccc(N6CCOCC6)c5)n4)cc3)n2)cn1", "Potency": "240 nM (active)"},
      {"molecule": "CN1CCN(c2cc(C(=O)Nc3ccc4c(c3)-c3c(c(C(N)=O)nn3-c3ccc(F)cc3)CC4)c(Cl)cn2)CC1", "Potency": "23300 nM (active)"},
      {"molecule": "CC(C)(C)c1cnc(CSc2cnc(NC(=O)C3CCNCC3)s2)o1", "Potency": "1170 nM (active)"},
      {"molecule": "CC1(C)O[C@@H]2C[C@@H]3[C@H]4C[C@@H](F)C5=CC(=O)C=C[C@]5(C)[C@@]4(F)[C@@H](O)C[C@]3(C)[C@]2(C(=O)CO)O1", "Potency": "737 nM (active)"},
      {"molecule": "C=CCn1c(=O)c2cnc(Nc3ccc(N4CCN(C)CC4)cc3)nc2n1-c1cccc(C(C)(C)O)n1", "Potency": "1850 nM (active)"},
      {"molecule": "Cc1c(C)n(Cc2ccc(-c3ccccc3C(=O)O)cc2)c2ccc(C(=O)N[C@@H](C)c3ccc([N+](=O)[O-])cc3)cc12", "Potency": "inactive"},
      {"molecule": "CC(C)[C@H](C(=O)Nc1ccc(C(=O)NO)cc1)c1ccccc1", "Potency": "2330 nM (active)"},
      {"molecule": "CC[C@H]1CN2CCc3cc(OC)c(OC)cc3[C@H]2C[C@@H]1C[C@@H]1NCCc2cc(OC)c(OC)cc21", "Potency": "3690 nM (active)"},
      {"molecule": "CN(C)CC(C)(C)CNc1nn2c(-c3ccccc3)nnc2cc1C1CCC1", "Potency": "inactive"},
      {"molecule": "Cc1cc(Nc2cc(N3CCN(C)CC3)nc(Sc3ccc(NC(=O)C4CC4)cc3)n2)n[nH]1", "Potency": "5220 nM (active)"},
      {"molecule": "O=c1[nH]nc(Sc2ncc([N+](=O)[O-])s2)n1-c1ccc2c(c1)OCCO2", "Potency": "23300 nM (active)"},
      {"molecule": "Nc1ccccc1NC(=O)c1ccc(CNC(=O)OCc2cccnc2)cc1", "Potency": "1910 nM (active)"},
      {"molecule": "COc1cc2c(Oc3ccc(NC(=O)C4(C(=O)Nc5ccc(F)cc5)CC4)cc3F)ccnc2cc1OCCCN1CCOCC1", "Potency": "11700 nM (active)"},
      {"molecule": "CC=C1NC(=O)[C@H]2CSSCCC=C[C@H](CC(=O)N[C@H](C(C)C)C(=O)N2)OC(=O)[C@H](C(C)C)NC1=O", "Potency": "inactive"},
      {"molecule": "CC(C)c1cnn2c(NCc3ccccc3)cc(N[C@@H](CO)[C@H](O)CO)nc12", "Potency": "827 nM (active)"},
      {"molecule": "O=C(C=Cc1cccnc1)NCCCCC1CCN(C(=O)c2ccccc2)CC1", "Potency": "inactive"},
      {"molecule": "CC=CC1=C(C(=O)O)N2C(=O)[C@H](NC(=O)[C@H](N)c3ccc(O)cc3)[C@@H]2SC1", "Potency": "inactive"},
      {"molecule": "CC(C)C[C@H](NC(=O)CNC(=O)c1cc(Cl)ccc1Cl)B(O)O", "Potency": "185 nM (active)"},
      {"molecule": "COc1ccc(-c2cc3c(C)nc(N)nc3n(C3CCC(OCCO)CC3)c2=O)cn1", "note": "(stereo not given)", "Potency": "inactive"},
      {"molecule": "COC(=O)[C@]12CCC(C)(C)C[C@@H]1[C@@H]1C(=O)C=C3[C@@]4(C)C=C(C#N)C(=O)C(C)(C)[C@@H]4CC[C@@]3(C)[C@]1(C)CC2", "Potency": "2330 nM (active)"},
      {"molecule": "CCn1cc(-c2ccnc3[nH]c(-c4cccc(CN(C)C)c4)cc23)c(-c2ccc(NC(=O)N(C)C)cc2)n1", "Potency": "18500 nM (active)"},
      {"molecule": "CC(NCc1ccc2c(c1)nc(NC(=O)c1ccc(-c3cn[nH]c3)s1)n2CC(C)(C)O)C(C)(C)C", "note": "(stereo not given)", "Potency": "1470 nM (active)"},
      {"molecule": "Cc1nc2cnc3ccc(C#Cc4cccnc4)cc3c2n1-c1ccc(C(C)(C)C#N)cc1", "Potency": "13500 nM (active)"},
      {"molecule": "COCCn1c2c([n+](Cc3cnccn3)c1C)C(=O)c1ccccc1C2=O", "Potency": "41.4 nM (active)"},
      {"molecule": "COc1cccc2nc(-c3cccs3)nc(NN3C(=O)C=C(C)C3=O)c12", "Potency": "5220 nM (active)"},
      {"molecule": "CC(C)(C)c1cc(C(C)(C)C)c(NC(=O)c2c[nH]c3ccccc3c2=O)cc1O", "Potency": "18500 nM (active)"},
      {"molecule": "Nc1ccccc1NC(=O)c1ccc(CNc2nccc(-c3cccnc3)n2)cc1", "Potency": "2930 nM (active)"},
      {"molecule": "COC(=O)Nc1nc2ccc(C(=O)c3ccc(F)cc3)cc2[nH]1", "Potency": "1170 nM (active)"},
      {"molecule": "COc1cccc(Nc2c(C(N)=O)cnc3c(C)cc(S(=O)(=O)c4cccc(C(=O)N(C)C)c4)cc23)c1", "Potency": "inactive"},
      {"molecule": "Cc1ccc(C(N)=O)cc1Nc1nccc(-c2cn(C(C)C)c3cnccc23)n1", "Potency": "13500 nM (active)"},
      {"molecule": "CC(C)(C)c1cc(NC(=O)Nc2ccc(-c3cn4c(n3)sc3cc(OCCN5CCOCC5)ccc34)cc2)no1", "Potency": "20800 nM (active)"},
      {"molecule": "COc1cccc2c(NCc3ccccc3)nc(-n3c(N)nc4ccccc43)nc12", "Potency": "2330 nM (active)"},
      {"molecule": "CC[C@@]1(O)C(=O)OCc2c1cc1n(c2=O)Cc2cc3cc(O)ccc3nc2-1", "Potency": "657 nM (active)"},
      {"molecule": "CC1=C(CO)C(=O)O[C@@H]([C@@H](C)[C@H]2CC[C@H]3[C@@H]4C[C@H]5O[C@]56[C@@H](O)C=CC(=O)[C@]6(C)[C@@H]4CC[C@]23C)C1", "Potency": "inactive"},
      {"molecule": "CC(C)c1nn(-c2c(Cl)cccc2Cl)c2nc(Cc3ccc(OCCO)cc3)[nH]c(=O)c12", "Potency": "208 nM (active)"},
      {"molecule": "COc1cc(Nc2ncc(F)c(Nc3ccc4c(n3)N(COP(=O)(O)O)C(=O)C(C)(C)O4)n2)cc(OC)c1OC", "Potency": "3690 nM (active)"},
      {"molecule": "CC1(C)OC2=C(C(=O)c3ccccc3C2=O)[C@H](NCc2ccccc2)[C@H]1O", "Potency": "8270 nM (active)"},
      {"molecule": "Cc1cnc(Nc2ccc(F)cc2Cl)nc1-c1c[nH]c(C(=O)N[C@H](CO)c2cccc(Cl)c2)c1", "Potency": "23300 nM (active)"}
    ]}
  ]
}
